# In article PMC7862700, “An all-to-all approach to the identification of sequence-specific readers for epigenetic DNA modifications on cytosine”:
# Experiments:
# Test in all cases: DAPPL (digital affinity profiling via proximity ligation, sequencing); 10 mM Tris-HCl pH 7.5, 50 mM NaCl, 1 mM DTT, 4% glycerol, room temperature, 30 min; GST-TFs on glutathione beads, 16-mer random dsDNA library, 0.1% formaldehyde crosslink after washing; high values mean tight binding
# Details in all cases: protein: recombinant; tags: N-terminal GST; dsDNA, one strand shown
# ELK1 = biological target: T1, ELK1 (Homo sapiens, UniProt P19419 1-428)
# T1 sequence: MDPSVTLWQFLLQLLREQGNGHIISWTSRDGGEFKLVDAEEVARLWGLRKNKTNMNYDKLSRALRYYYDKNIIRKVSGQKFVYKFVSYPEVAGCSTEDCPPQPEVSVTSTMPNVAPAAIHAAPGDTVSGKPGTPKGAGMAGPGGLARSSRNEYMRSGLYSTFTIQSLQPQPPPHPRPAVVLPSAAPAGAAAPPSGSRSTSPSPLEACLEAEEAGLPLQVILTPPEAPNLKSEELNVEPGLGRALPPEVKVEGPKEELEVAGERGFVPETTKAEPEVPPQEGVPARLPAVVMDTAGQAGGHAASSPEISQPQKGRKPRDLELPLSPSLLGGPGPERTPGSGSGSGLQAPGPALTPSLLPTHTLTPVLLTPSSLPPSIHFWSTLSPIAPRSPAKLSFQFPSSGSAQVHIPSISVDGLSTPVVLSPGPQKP
# Procedure, shortened: (§1)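 Binding signal is defined as a hexamer's read frequency for one factor over its frequency for the tag-only sample. To obtain reads, GST-fused human transcription factors were expressed in yeast, captured on glutathione beads, barcoded with DNA and pooled with that sample. Pools met 200 nmole of a 16-mer random double-stranded DNA library in Tris/NaCl/DTT/glycerol buffer for 30 min at room temperature before washing, 0.1% formaldehyde crosslinking, proximity ligation (BsaI/T4 ligase, 1 h, 37 °C), PCR and Illumina NextSeq500 sequencing.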
# ELK3 = biological target: T2, ELK3 (Homo sapiens, UniProt P41970 1-407)
# T2 sequence: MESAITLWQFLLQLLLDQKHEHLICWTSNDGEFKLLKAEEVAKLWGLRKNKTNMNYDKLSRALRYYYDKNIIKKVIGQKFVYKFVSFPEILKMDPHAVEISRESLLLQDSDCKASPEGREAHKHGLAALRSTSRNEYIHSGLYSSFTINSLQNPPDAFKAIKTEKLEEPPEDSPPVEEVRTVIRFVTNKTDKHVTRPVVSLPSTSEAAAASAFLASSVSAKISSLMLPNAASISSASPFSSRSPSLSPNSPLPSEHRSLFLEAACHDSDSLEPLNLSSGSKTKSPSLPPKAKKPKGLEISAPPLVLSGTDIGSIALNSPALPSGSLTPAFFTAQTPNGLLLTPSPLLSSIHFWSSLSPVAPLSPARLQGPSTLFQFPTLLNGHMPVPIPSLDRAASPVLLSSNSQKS
# Procedure, shortened: as §1
# ELF3 = biological target: T3, ELF3 (Homo sapiens, UniProt P78545 1-371)
# T3 sequence: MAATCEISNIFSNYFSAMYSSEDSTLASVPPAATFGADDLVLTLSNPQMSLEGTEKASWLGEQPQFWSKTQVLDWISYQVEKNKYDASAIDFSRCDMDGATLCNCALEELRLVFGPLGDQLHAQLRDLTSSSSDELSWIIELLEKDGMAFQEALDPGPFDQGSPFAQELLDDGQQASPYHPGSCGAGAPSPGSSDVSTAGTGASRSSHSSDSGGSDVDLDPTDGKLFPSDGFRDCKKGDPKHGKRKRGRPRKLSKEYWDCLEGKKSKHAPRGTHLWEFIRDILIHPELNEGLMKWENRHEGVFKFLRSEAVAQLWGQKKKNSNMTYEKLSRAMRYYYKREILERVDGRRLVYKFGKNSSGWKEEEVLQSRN
# Procedure, shortened: as §1
# ETV3L = biological target: T4, ETV3L (Homo sapiens, UniProt Q6ZN32 1-361)
# T4 sequence: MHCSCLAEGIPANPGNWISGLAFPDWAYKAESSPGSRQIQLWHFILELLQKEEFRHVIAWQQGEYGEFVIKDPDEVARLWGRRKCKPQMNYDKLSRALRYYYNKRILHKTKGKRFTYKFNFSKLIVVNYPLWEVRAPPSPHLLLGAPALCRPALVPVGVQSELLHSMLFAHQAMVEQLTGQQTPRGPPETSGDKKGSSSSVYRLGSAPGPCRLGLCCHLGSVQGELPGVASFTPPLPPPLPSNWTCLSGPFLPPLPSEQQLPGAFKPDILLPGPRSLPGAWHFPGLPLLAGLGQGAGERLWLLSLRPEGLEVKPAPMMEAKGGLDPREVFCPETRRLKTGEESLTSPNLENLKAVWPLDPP
# Procedure, shortened: as §1
# ERF = biological target: T5, ERF (Homo sapiens, UniProt P50548 1-548)
# T5 sequence: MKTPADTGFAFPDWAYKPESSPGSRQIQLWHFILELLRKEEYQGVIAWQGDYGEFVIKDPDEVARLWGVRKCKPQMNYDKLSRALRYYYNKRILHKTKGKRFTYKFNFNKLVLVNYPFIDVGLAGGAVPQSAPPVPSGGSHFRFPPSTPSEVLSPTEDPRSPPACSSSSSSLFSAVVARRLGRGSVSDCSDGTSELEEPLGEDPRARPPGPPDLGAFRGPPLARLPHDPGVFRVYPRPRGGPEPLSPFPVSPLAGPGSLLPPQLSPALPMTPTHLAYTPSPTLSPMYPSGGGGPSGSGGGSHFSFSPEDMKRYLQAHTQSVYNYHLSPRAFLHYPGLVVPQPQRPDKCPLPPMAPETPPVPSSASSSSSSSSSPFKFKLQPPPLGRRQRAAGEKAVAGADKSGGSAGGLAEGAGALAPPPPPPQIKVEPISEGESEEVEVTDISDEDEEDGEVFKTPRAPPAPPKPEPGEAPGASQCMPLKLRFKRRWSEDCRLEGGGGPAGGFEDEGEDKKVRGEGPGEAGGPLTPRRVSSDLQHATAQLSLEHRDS
# Procedure, shortened: as §1
# ETS2 = biological target: T6, ETS2 (Homo sapiens, UniProt P15036 1-469)
# T6 sequence: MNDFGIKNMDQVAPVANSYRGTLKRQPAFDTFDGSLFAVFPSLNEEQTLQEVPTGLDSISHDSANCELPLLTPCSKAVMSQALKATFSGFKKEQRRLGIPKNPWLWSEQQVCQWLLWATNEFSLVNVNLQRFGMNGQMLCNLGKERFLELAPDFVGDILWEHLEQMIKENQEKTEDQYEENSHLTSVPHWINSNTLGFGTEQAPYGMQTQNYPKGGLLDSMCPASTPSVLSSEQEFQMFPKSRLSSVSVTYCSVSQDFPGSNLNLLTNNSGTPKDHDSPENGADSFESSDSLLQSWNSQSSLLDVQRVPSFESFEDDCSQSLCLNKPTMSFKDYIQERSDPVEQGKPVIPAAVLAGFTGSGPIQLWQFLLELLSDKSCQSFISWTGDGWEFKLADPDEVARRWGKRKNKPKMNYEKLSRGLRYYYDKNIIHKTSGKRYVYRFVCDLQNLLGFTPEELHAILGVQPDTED
# Procedure, shortened: as §1
# SPDEF = biological target: T7, SPDEF (Homo sapiens, UniProt O95238 1-335)
# T7 sequence: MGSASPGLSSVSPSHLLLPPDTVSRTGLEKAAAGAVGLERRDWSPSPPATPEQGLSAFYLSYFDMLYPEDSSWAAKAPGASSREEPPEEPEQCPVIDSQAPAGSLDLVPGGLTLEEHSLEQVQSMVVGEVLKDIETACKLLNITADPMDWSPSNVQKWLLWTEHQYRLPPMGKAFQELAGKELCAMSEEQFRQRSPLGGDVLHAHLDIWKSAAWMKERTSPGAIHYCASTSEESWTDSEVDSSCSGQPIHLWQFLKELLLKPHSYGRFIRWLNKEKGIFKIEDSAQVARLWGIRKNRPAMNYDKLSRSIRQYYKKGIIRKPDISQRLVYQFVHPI
# Procedure, shortened: as §1
# ETV7 = biological target: T8, ETV7 (Homo sapiens, UniProt Q9Y603 1-341)
# T8 sequence: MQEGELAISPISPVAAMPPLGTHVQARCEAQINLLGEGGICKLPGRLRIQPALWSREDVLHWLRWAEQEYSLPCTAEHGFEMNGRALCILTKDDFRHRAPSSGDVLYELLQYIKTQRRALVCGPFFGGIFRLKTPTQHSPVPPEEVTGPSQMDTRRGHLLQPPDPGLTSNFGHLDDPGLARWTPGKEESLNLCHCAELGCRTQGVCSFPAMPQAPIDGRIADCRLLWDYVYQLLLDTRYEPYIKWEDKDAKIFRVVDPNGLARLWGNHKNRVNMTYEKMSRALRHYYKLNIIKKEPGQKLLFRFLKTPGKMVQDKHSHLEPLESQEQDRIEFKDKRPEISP
# Procedure, shortened: as §1
Sequence,binding signal (ELK1),binding signal (ELK3),binding signal (ELF3),binding signal (ETV3L),binding signal (ERF),binding signal (ETS2),binding signal (SPDEF),binding signal (ETV7)
CGCTAA,"1.05 fold enrichment (6-mer frequency, TF over GST control)","1 fold enrichment (6-mer frequency, TF over GST control)","1 fold enrichment (6-mer frequency, TF over GST control)","1 fold enrichment (6-mer frequency, TF over GST control)",,,,
TAGGTA,"1.06 fold enrichment (6-mer frequency, TF over GST control)",,"1.12 fold enrichment (6-mer frequency, TF over GST control)","1.01 fold enrichment (6-mer frequency, TF over GST control)","1.08 fold enrichment (6-mer frequency, TF over GST control)","1.03 fold enrichment (6-mer frequency, TF over GST control)","1.02 fold enrichment (6-mer frequency, TF over GST control)","1.1 fold enrichment (6-mer frequency, TF over GST control)"
